Rows were chosen to be rich in hits. Some 3% of all compounds tested hit in one or more screens of this group.
aSyn 5UTR inh: 5' untranslated region of α-synuclein, MLPCN primary screen. alpha-synuclein 5'UTR reporter, inhibitor activity. inhibition, % (tested at 7.5 µM). 0.82% of 300,000 active; in the data active means inhibition above about 60%; inconclusive means no clear call, values can overlap the other calls;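 further: H4 neuroglioblastoma cells stably carrying SNCA 5'UTR luciferase fusion; 0% = DMSO wells and 100% = positive control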
SKKanGAS inh: blocks kanamycin growth of S. pyogenes SKKanGAS strain; 1.3% of 300,000 active; BacTiter-Glo, 6 h; AID 1662; inhibition, % at 7.5 µM;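 active means mean replicate score, as percent of positive control median, at least 50; inconclusive means mean below 50 but one replicate at or above 50; inactive means mean and every replicate below 50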;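 further: strain carries kanamycin resistance gene driven by streptokinase promoter and grows in 40 µg/ml kanamycin; loss of luminescence reflects streptokinase promoter inhibition or plain growth inhibition; 0% = median of DMSO wells and 100% = positive control at its reference dose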
IEC-6 cytotox: IEC-6 cytotoxicity, counter-screen for KLF5 inhibitors | AID 1825 | 0.78% of 290,000 active | luminescence viability | inhibition, % at 5 µM;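 further: 0% = plate median of test compound wells and 100% = cytotoxic reference compound wells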
KLF5 inh: suppresses KLF5 promoter-driven expression | DLD-1 KLF5 promoter-luciferase reporter, luminescence | inhibition, % at 5 µM | 0.23% of 290,000 active | AID 1700;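 active means inhibition above a per-plate limit of that plate's mean compound inhibition plus 3 SD, cut at about 60% in these data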;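 further: 0% = DMSO wells and 100% = LY294002 at 200 µM; higher means less KLF5 promoter-driven luciferase light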
CSC inhib: cancer stem cell inhibition; cancer stem cell-like cells viability, luminescence; inhibition, % at 7.5 µM; 1.1% of 300,000 active; in the data active means inhibition above about 75%; inconclusive means no clear call, values can overlap the other calls; tested in HMLE shEcad cells
IEC-6 cytotox cf: IEC-6 cytotoxicity, confirmation assay | shares compounds with IEC-6 cytotox | IEC-6 rat intestinal epithelial viability, luminescence | inhibition, % at 5 µM | 63% of 1,900 active | AID 1907;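 further: 0% = vehicle and 100% = reference cytotoxic drug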
* hit, by the source's call; ? = inconclusive; . = no result shown. Unless noted, no stated cut-off is given here; in the data, active means inhibition above about 22%; inactive means the rest.

SMILES	aSyn 5UTR inh	SKKanGAS inh	IEC-6 cytotox	KLF5 inh	CSC inhib	IEC-6 cytotox cf
O=C(c1ccc(Cn2c(=S)[nH]c3ccccc3c2=O)cc1)N1CCN(c2ccccn2)CC1	32.6	20.5	-2.5	-27.3	1.1	.
N#CC(C#N)=C1C=CC=CN1/C(=C\c1ccco1)C(=O)c1ccccc1	.	.	73.6*	23.3	-40.8	7.4
Cc1ccc(-c2nc(C(Cl)Cl)c3ccccc3n2)cc1	92.7*	-2.3	87.1*	15.8	132.2*	99.3*
COc1cc(C#Cc2c(-c3cncn3C)n(C)c3ccc(-c4cc(OC)c(OC)c(OC)c4)cc23)cc(OC)c1	.	.	.	.	61.6	.
O=[N+]([O-])c1ccc(N=Nc2ncc[nH]2)cc1	-95.6	2.6	80.8*	-4.2	80.8*	13.3
CCOc1ccccc1NC(=O)CCCn1cc([N+](=O)[O-])cn1	5.1	-2.1	4.8	-4.2	-7.5	.
CC1(C)Cc2c(cnn2-c2ccc(F)cc2)C(NC(=O)CN2CCCC2=O)C1 (stereo not given)	-5.8	0.7	-0.8	-25.9	-2.8	.
CC(C)(C)OC(=O)[C@H](Cc1ccccc1)NC(=O)c1[nH]cnc1C(=O)N[C@@H](Cc1ccccc1)C(=O)OCc1ccccc1	34.1	15.5	-2.3	-15.1	10.4	.
CCOc1ccc(C(=O)NC(=S)Nc2cccc(S(=O)(=O)NC3=NCCC3)c2)cc1	110.8*	-2.9	64.9*	57.4	38.8	46.1*
COc1cccc(/C=N/NC(=O)c2cc3c(OC)c(OC)ccc3[nH]2)c1OC	27.4	-0.4	55.0*	33.0	.	42.3*
CCO[C@H]1OC(C(=O)N2CCOCC2)=C[C@@H](C2CC2)[C@@H]1CCCO	12.7	-2.7	-1.3	-11.9	-16.3	.
CC1CC(C)CN(CCCNC(=O)c2ccc3nc(N4CCCCC4)sc3c2)C1 (stereo not given)	-273.4	-3.0	26.7*	-114.4	1.2	2.4
Cc1cccc(C)c1NC(=O)CN1C(=O)NC(C)(C2CC2)C1=O (stereo not given)	.	.	.	.	-15.2	.
CCOc1cc(N2CCOCC2)c(OCC)cc1NS(=O)(=O)c1ccc(Cl)s1	5.3	24.4	56.9*	21.3	59.7	58.2*
O=C(CSC(=S)N1CCOCC1)Nc1nc(-c2ccccc2)c(-c2ccccc2)o1	4.2	41.5	3.6	-4.0	-14.3	.
O=c1[nH]c(-c2ccccn2)nc(C(F)(F)F)c1Br	44.1	12.5	68.1*	59.8	19.9	24.4*
COc1ccc(C(=O)NC2CCCc3ccccc32)cc1[N+](=O)[O-] (stereo not given)	21.5	3.8	36.2*	19.1	47.0	7.2
CCOc1ccc(NC(=O)CCCc2cc(-c3ccc(OCC)cc3)on2)cc1	35.3	6.8	-4.1	-13.7	-20.8	.
Clc1cccc(Cl)c1/C=N/Nc1c(Cl)cncc1Cl	-30.0	29.8	57.7*	9.1	.	54.2*
O=C(NNc1nc2cc3c(cc2s1)OCCO3)c1ccc(F)cc1	-36.4	6.2	8.5	-21.4	-8.2	.
CC1(C(=O)O)CCC(C(=O)Nc2ccccc2)C1(C)C (stereo not given)	-5.7	2.7	0.0	-13.1	-5.5	.
CC(=O)Nc1ccc(NC2=C/C(=N/S(=O)(=O)c3cccs3)c3ccccc3C2=O)cc1	82.6*	3.8	43.3*	-32.5	-11.0	3.9
Cc1ccc(-c2nc(Nc3ccc(O)cc3)c3ccccc3n2)cc1	-29.3	2.6	5.4	-30.5	73.1	.
Cc1cccc(Nc2nc(N3CCOCC3)nc(N3CCOCC3)n2)c1	-5.6	7.3	63.6*	-34.9	23.3	36.6*
Cc1ccc(NC(=O)C2c3ccccc3Oc3ccccc32)nc1	27.3	2.8	46.5*	-14.1	15.2	41.5*
SMILES	aSyn 5UTR inh	SKKanGAS inh	IEC-6 cytotox	KLF5 inh	CSC inhib	IEC-6 cytotox cf
Cc1nnc(N/N=C/c2cc([N+](=O)[O-])c(N3CCC(C)CC3)cc2N2CCC(C)CC2)n1N	-19.4	32.9	103.2*	44.4	18.6	12.0
O=C(CCN1C(=O)C2C3CCC(C3)C2C1=O)OCC(=O)c1ccc(Cl)cc1 (stereo not given)	13.9	-3.2	-5.0	-14.8	-30.8	.
O=C(N/N=C/c1ccc2c(c1)OCO2)c1cccc(NC(=O)c2ccccc2Cl)c1	-157.9	11.0	36.3*	19.8	-2.6	9.3
O=C(NCCN1C(=O)S/C(=C\c2cccs2)C1=O)c1ccc(=O)[nH]c1	-34.9	-3.7	10.8	1.3	-4.6	.
O=C(NCCC(=O)N1CCC2(CC1)NCCc1[nH]cnc12)c1cccc(Br)c1	17.5	-2.3	-5.8	-42.1	-32.8	.
CCc1cccc(N(C(=O)c2csnn2)C(C(=O)NC(C)(C)C)c2ccncc2)c1 (stereo not given)	-2.4	4.0	-9.2	-14.6	1.0	.
COc1ccc(N2C(=O)CN(Cc3ccc(OC)c(OC)c3)C2=S)cc1	10.3	-0.1	0.2	-37.8	14.5	.
CC1c2cc3c(cc2CCN1C(=O)c1ccc(Br)cc1)OCCCO3 (stereo not given)	29.6	-2.7	39.4*	6.8	33.3	37.0*
COC(=O)/C=C/S(=O)(=O)c1ccc(NC(C)=O)cc1	-9.8	15.3	26.8*	-34.6	39.6	0.3
CNc1nc(C23CC4CC(CC(C4)C2)C3)cs1	11.1	-7.3	1.1	-19.0	0.2	.
Cc1cccc2cc3c(nc12)SC(=NCC1CCCO1)N(Cc1ccco1)C3 (stereo not given)	19.1	40.3	88.5*	9.4	-2.8	3.5
Cc1nc(SCC(=O)Nc2ccc(F)cc2)c2oc3ccccc3c2n1	-4.3	10.2	-0.5	-15.0	-19.0	.
COc1ccc(S(=O)(=O)N2CCOc3ccccc32)cc1	7.4	6.2	60.2*	51.7	50.4	37.3*
CCOc1cccc(-c2c(C(=O)N/N=C/c3ccc(C)o3)nnn2-c2nonc2N)c1	9.6	-2.2	0.7	-9.4	-7.0	.
Cc1ccc(C23CC4CC(CC(NC(=O)NCCN(C)C)(C4)C2)C3)cc1	-8.7	1.6	3.8	-29.2	4.6	.
CC(C)OCCCNC1=C(Cl)C(=O)c2ccccc2C1=O	-43.9	-3.4	50.7*	-29.4	6.5	-2.5
Cn1cc([N+](=O)[O-])c(C(=O)Nc2ccc(C3CCCCC3)cc2)n1	45.0	11.7	25.3*	-149.5	117.4*	30.4*
COc1ccc(-c2[nH]ncc2CN2CCC(O)(c3ccc(Cl)cc3)CC2)cc1	87.4*	-8.3	34.3*	-6.5	23.3	23.4*
Cc1noc(C)c1C(=O)N1CCN(c2ccc(OCc3ccccc3)cc2)CC1	-0.8	-9.9	-1.1	-33.8	4.7	.
CC(=O)NC(c1ccc(Cl)cc1Cl)c1ccc2cccnc2c1O (stereo not given)	85.9*	73.2*	48.7*	59.5	-17.9	73.5*
Cc1cc(C(=O)N/N=C/c2ccc3c(c2)OCO3)c2ccccc2n1	-7.0	-6.9	39.4*	36.4	34.7	35.1*
CCc1ccc(OC)c(S(=O)(=O)Nc2ccc(Cc3ccncc3)cc2)c1	7.7	0.5	25.1*	0.8	22.8	12.9
Cc1ccc(N2CC(C(=O)N3CCC(C(=O)Nc4nnc(C(C)(C)C)s4)CC3)CC2=O)cc1 (stereo not given)	23.5	20.0	-4.0	-17.0	.	.
CN(C)c1ccc(N2C(=NC(=O)COc3ccccc3)SC3CS(=O)(=O)CC32)cc1 (stereo not given)	-21.4	-5.0	-1.0	-33.8	1.8	.
Brc1ccc2ncnc(Nc3cccc4ccccc34)c2c1	-22.0	1.9	28.0*	15.4	40.1	41.5*
CCOC(=O)N/N=C/c1c(C)nn(-c2cccc(C(F)(F)F)c2)c1Cl	18.9	-0.4	44.5*	14.0	67.5	53.5*
CCN(CC)CCN1C(=O)c2cccc3cc(N)cc(c23)C1=O	-53.3	6.1	13.1	-28.4	8.3	.

Screens from PubChem.
